Laboratory results from the supplement of paper PMC10042075.
Several values for one entry are separate records, joined by “and”; a condition that tells them apart may be missing. Equal values may be shown once. Where a name gives a salt, the structure may show the parent alone. ± gives the standard deviation of the averaged measurements.

These molecules were tested on LASCPC-01 (assay: cell viability relative to DMSO control (fraction); higher = less growth inhibition (more viable cells)). Details: 2 µM; 72 h.
Description: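 High-throughput single-dose screen in the LASCPC-01 NEPC cell line in 384-well plates. Cells were treated with each compound at 2 µM for 72 h, and viability was read by CellTiter-Glo luminescence. Values are normalised to the DMSO control (compound/DMSO) from three replicates; only the 5-HT-related subset of the 7315-compound library is given.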

| Structure (SMILES) | cell viability |
| --- | --- |
| O=c1[nH]c2ccccc2n1CCN1CCN(c2cccc(C(F)(F)F)c2)CC1 [Flibanserin] | 1.02 |
| Cc1ncc(CO)c(CO)c1O [Metadoxine] | 1.13 |
| c1ccc2c(c1)CC(N1CCN(c3cccc4c3OCCO4)CC1)C2 | 0.835 |
| O=C1CC2(CCCC2)CC(=O)N1CCCCN1CCN(c2ncccn2)CC1 [Buspirone HCl] | 1.02 |
| Cc1cc(NC(=O)Nc2ccc3c(ccn3C)c2)sn1 | 0.944 |
| CN1CCC[C@@H]1Cc1c[nH]c2ccc(CCS(=O)(=O)c3ccccc3)cc12 [Eletriptan hydrobromide] | 1.21 |
| COc1ccccc1N1CCN(CCCCN2C(=O)c3ccccc3C2=O)CC1 [NAN-190 hydrobromide] | 0.884 |
| Cc1ccc(Sc2ccccc2N2CCNCC2)c(C)c1 [Vortioxetine] | 0.666 |
| CCc1nn(CCCN2CCN(c3cccc(Cl)c3)CC2)c(=O)n1CCOc1ccccc1 [Nefazodone hydrochloride] | 1.03 |
| CN1CCN(c2cc3c(nn2)Oc2ccccc2N3C)CC1 [Azaphen] | 0.951 |
| N[C@@H]1CC[C@@H](c2ccc(Cl)c(Cl)c2)c2ccccc21 [Dasotraline hydrochloride] | 1.13 |
| CC1CCN(CC[C@H]2CCCN2S(=O)(=O)c2cccc(O)c2)CC1 | 0.707 and 0.855 |
| Cc1cc2c(s1)Nc1ccccc1N=C2N1CCN(C)CC1 [Olanzapine] | 1.02 ± 0.042 |
| Nc1ccc2c(C(F)(F)F)cc(=O)oc2c1 [7-Amino-4-(trifluoromethyl)coumarin] | 0.894 |
| O=C1c2cccc3c2[C@H](CCC3)CN1[C@@H]1CN2CCC1CC2 [Palonosetron hydrochloride] | 0.935 |
| CC(C)COc1ccc(CNC(=O)N(Cc2ccc(F)cc2)C2CCN(C)CC2)cc1 [Pimavanserin tartrate] | 0.514 |
| CN(C)CCCN1c2ccccc2CCc2ccc(Cl)cc21 [Clomipramine hydrochloride] | 0.987 |
| O=c1ccccn1CC1(O)CCN(Cc2ccccc2)CC1 | 1.05 |
| COCCCC/C(=N\OCCN)c1ccc(C(F)(F)F)cc1 [Fluvoxamine maleate] | 1.07 ± 0.028 |
| CN[C@H]1CC[C@@H](c2ccc(Cl)c(Cl)c2)c2ccccc21 [Sertraline hydrochloride] | 0.958 |

| Structure (SMILES) | cell viability |
| --- | --- |
| NC(N)=NC(N)=Nc1cccc(Cl)c1 [1-(m-Chlorophenyl)-biguanide hydrochloride] | 1.03 |
| CN(C)CCCC1(c2ccc(F)cc2)OCc2cc(C#N)ccc21 (stereo not given) [Citalopram hydrobromide] | 1.06 |
| C=C1C(=O)O[C@H]2[C@H]1CC/C(C)=C/CC[C@@]1(C)O[C@@H]21 [Parthenolide] | 0.323 |
| Cc1ccc(Sc2ccccc2N2CCNCC2)c(C)c1 | 1.01 |
| CN1CCC[C@@H]1Cc1c[nH]c2ccc(CCS(=O)(=O)c3ccccc3)cc12 [Eletriptan HBr] | 0.983 |
| Cn1c(=O)cnn(CCCCN2CCN(c3ncccn3)CC2)c1=O [Eptapirone] | 0.947 |
| O=c1c(-c2ccc(O)cc2)coc2c([C@@H]3O[C@H](CO)[C@@H](O)[C@H](O)[C@H]3O)c(O)ccc12 [Puerarin] | 0.989 |
| Fc1ccc([C@@H]2CCNC[C@H]2COc2ccc3c(c2)OCO3)cc1 [Paroxetine HCl] | 1.02 |
| CNS(=O)(=O)CCc1ccc2[nH]cc(C3CCN(C)CC3)c2c1 [Naratriptan] | 1.03 |
| COc1ccccc1N1CCN(CCN2C(=O)CC3(CCCC3)CC2=O)CC1 | 0.815 |
| CNCC[C@H](Oc1cccc2ccccc12)c1cccs1 [Duloxetine HCl] | 1.13 |
| Clc1ccc2c(c1)N=C(N1CCNCC1)c1ccccc1N2 [N-Desmethylclozapine] | 0.907 |
| N#Cc1ccc2[nH]cc(CCCCN3CCN(c4ccc5oc(C(N)=O)cc5c4)CC3)c2c1 [Vilazodone HCl] | 0.916 |
| CN(C)CCCN1c2ccccc2CCc2ccc(Cl)cc21 [Clomipramine HCl] | 0.826 |
| CC(N)C(=O)OC(C)(C)Cc1ccc(Cl)cc1 (stereo not given) [Alaproclate hydrochloride] | 1.13 |
| CN(C)C(=O)N[C@H]1CC[C@H](CCN2CCN(c3cccc(Cl)c3Cl)CC2)CC1 [Cariprazine] | 0.892 |
| O=S(=O)(c1ccccc1)c1cnc2c(N3CCNCC3)cccc2c1 | 0.879 |
| CN(C)[C@@H](CCOc1cccc2ccccc12)c1ccccc1 [Dapoxetine HCl] | 1.03 |
| OC(CN1CCN(c2cccc(Cl)c2)CC1)C(c1ccccc1)c1ccccc1 (stereo not given) | 0.778 |
| CNc1cc(NS(=O)(=O)c2ccc(N)cc2)nc(NC)n1 [Ro 04-6790 dihydrochloride] | 1.03 |
